Among the data in PubChem BioAssay (Tox21) are Potency values, retold here.

The source made the active and inactive calls. Unless noted, calls come from the whole dose curve; as a rule, active = well fitted curve in the direction sought with a large enough effect in the repeat runs; inconclusive = weak or mixed curves; inactive = no such curve, though single readings can be large; an effect the other way counts as inactive or inconclusive.

Test [1] can be described thus: qHTS assay to identify small molecule antagonists of the glucocorticoid receptor (GR) signaling pathway - cell viability counter screen (AID 720693). Note: nearly all actives have a fitted effect of over 55% in size. Note: potency is the fitted concentration of half-maximal effect. As to conditions: GR-bla HeLa viability, CellTiter-Glo luminescence, 18 h, with 5 nM dexamethasone present; series mostly up to 58.5 µM. (In qHTS, concentration-response curves come from the screen itself.)
The nature of test [2]: qHTS assay for identifying genotoxic compounds that show differential cytotoxicity against isogenic chicken DT40 cell lines with known DNA damage response pathways - wild type cell line (AID 743012). Note: nearly all actives have a fitted effect of over 60% in size. Note: potency is the fitted concentration of half-maximal effect. As to conditions: DT40 wild type chicken cells viability, CellTiter-Glo, 40 h; series mostly up to 68.4 µM. The procedure, abridged:
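Viability by ATP luminescence (CellTiter-Glo, 30 min RT) after 40 h compound treatment at 37 C/5% CO2, using 300 parental DNA repair-proficient DT40 cells per well.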

A short description of test [3]: qHTS assay for identifying genotoxic compounds that show differential cytotoxicity against isogenic chicken DT40 cell lines with known DNA damage response pathways - Rev3 mutant cell line (AID 743014). Note: nearly all actives have a fitted effect of over 55% in size. Note: potency is the fitted concentration of half-maximal effect. As to conditions: chicken DT40 Rev3-/- viability, CellTiter-Glo, 40 h; series mostly up to 68.4 µM.
A short description of test [4]: qHTS assay for identifying genotoxic compounds that show differential cytotoxicity against isogenic chicken DT40 cell lines with known DNA damage response pathways - Rad54/Ku70 mutant cell line (AID 743015). Note: nearly all actives have a fitted effect of over 60% in size. Note: potency is the fitted concentration of half-maximal effect. As to conditions: DT40 Rad54/Ku70 mutant viability, CellTiter-Glo, 40 h; series mostly up to 66.8 µM.
Test [5] can be described thus: qHTS assay to identify small molecule antagonists of the androgen receptor (AR) signaling pathway - cell viability counter screen (AID 743033; note: nearly all actives have a fitted effect of over 45% in size; note: potency is the fitted concentration of half-maximal effect). The conditions noted are these: AR-bla HEK293 viability, CellTiter-Glo luminescence, 16 h; series mostly up to 58.5 µM.
The nature of test [6]: qHTS assay to identify small molecule antagonists of the androgen receptor (AR) signaling pathway using the MDA cell line - cell viability counter screen (AID 743041; note: nearly all actives have a fitted effect of over 45% in size; note: potency is the fitted concentration of half-maximal effect). The conditions noted are these: MDA-kb2 viability, CellTiter-Fluor, 16 h, cells co-treated with R1881 androgen agonist; series mostly up to 70.3 µM. The procedure, abridged: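 Cytotoxicity counter screen: MDA-kb2 AR-luc cells, compound + R1881, 16 h, 37C, 0% CO2; CellTiter-Fluor added at 15.5 h, fluorescence read after 30 min.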

Test [7] is described as follows: qHTS assay to identify small molecule antagonists of the thyroid receptor (TR) signaling pathway (AID 743065). Note: nearly all actives have a fitted effect of over 55% in size. Note: potency is the fitted concentration of half-maximal effect. The conditions noted are these: GH3.TRE-Luc, T3-stimulated luciferase inhibition, 23.5 h; series mostly up to 70.3 µM. The procedure, abridged:
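GH3.TRE-Luc rat pituitary cells (two TREs driving luciferase) were dosed with compound, then stimulated with 1 nM T3 (final) for 23.5 h at 37 C. ONE-Glo luminescence was the read-out, with CellTiter-Fluor fluorescence as the cytotoxicity counter-screen.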

Test [8] deals with thyroid hormone receptor (rat, GH3 cells). The experiment in a line: qHTS assay to identify small molecule agonists of the thyroid receptor (TR) signaling pathway (AID 743066; calls by dose curve). The conditions noted are these: GH3.TRE-Luc cells, TR agonist luciferase, 24 h; series mostly up to 83.9 µM.
The target of test [9] is Estrogen receptor (Homo sapiens) (UniProt P03372). The experiment in a line: qHTS assay to identify small molecule antagonists of the estrogen receptor alpha (ER-alpha) signaling pathway (AID 743069; active = well fitted curve in the direction sought with a large enough effect in the signal ratio in the repeat runs, not every such curve was filed as active; inconclusive = weak or mixed curves, or effect the other way; inactive = no such curve, though single readings can be large or run the other way; the % refers to the signal ratio; note: potency is the fitted concentration of half-maximal effect). As to conditions: HEK293 ER-alpha-UAS-bla, beta-lactamase ratio, antagonist mode; series mostly up to 69.4 µM. The procedure, abridged:
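Beta-lactamase FRET fluorescence is read after 2 hr at room temperature with LiveBLAzer B/G substrate. Before that, ER-alpha-bla HEK293 cells sit 4 hr after plating, then receive compound plus 17beta-estradiol and incubate 18 hr at 37C.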

Test [10] in a line: qHTS assay to identify small molecule antagonists of the estrogen receptor alpha (ER-alpha) signaling pathway - cell viability counter screen (AID 743074; calls by dose curve;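 note: HEK293 cells carrying ER-alpha-UAS-bla reporter stimulated with 17beta-estradiol; nearly all actives have a fitted effect of over 45% in size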; note: potency is the fitted concentration of half-maximal effect). As to conditions: ERalpha-bla HEK293 viability, CellTiter-Glo luminescence, 18 h; series mostly up to 69.4 µM.
Test [11] addresses Estrogen receptor (Homo sapiens) (UniProt P03372). The experiment in a line: qHTS assay to identify small molecule agonists of the estrogen receptor alpha (ER-alpha) signaling pathway (AID 743075; calls by dose curve;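 note: HEK293 GripTite cells with ER-alpha and UAS-driven beta-lactamase reporter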; note: potency is the fitted concentration of half-maximal effect). The conditions noted are these: HEK293 ER-alpha-UAS-bla, beta-lactamase FRET ratio, 18 h; series mostly up to 70.1 µM.
Test [12] shares this target. The experiment in a line: qHTS assay to identify small molecule agonists of the estrogen receptor alpha (ER-alpha) signaling pathway using the BG1 cell line (AID 743079). Note: nearly all actives have a fitted effect of over 20% in size. The conditions noted are these: BG1Luc4E2 cells, ERE-luciferase agonist, 22 h; series mostly up to 70.3 µM.
Test [13] is described as follows: qHTS assay to identify small molecule antagonists of the estrogen receptor alpha (ER-alpha) signaling pathway using the BG1 cell line (AID 743080; calls by dose curve;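 note: BG1 cells stimulated with 17beta-estradiol alongside compound; nearly all actives have a fitted effect of over 25% in size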). The conditions noted are these: BG1Luc4E2 ERE-luciferase antagonist mode, luminescence; series mostly up to 70.3 µM. The procedure, abridged: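 After 5 days in phenol-red-free 10% charcoal-stripped FBS medium, BG1-Luc-4E2 cells were seeded, left 24 h at 37 C, co-treated with compounds and 17beta-estradiol for 21.5 h, then assayed for viability and luciferase.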

Test [14] can be described thus: qHTS assay to identify small molecule antagonists of the estrogen receptor alpha (ER-alpha) signaling pathway using the BG1 cell line - cell viability counter screen (AID 743081).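 Note: compound given together with 17beta-estradiol as the ER stimulus; nearly all actives have a fitted effect of over 45% in size.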 As to conditions: BG1Luc4E2 viability, CellTiter-Fluor, 22 h; series mostly up to 70.3 µM.
The next test concerns the target Aromatase (Homo sapiens) (UniProt P11511). The experiment in a line: qHTS assay to identify aromatase inhibitors (AID 743083). Note: nearly all actives have a fitted effect of over 55% in size. Note: potency is the fitted concentration of half-maximal effect. As to conditions: MCF-7 aro ERE, testosterone-driven ERE luciferase, 24 h; series mostly up to 70.3 µM.
A short description of test [15]: qHTS assay to identify small molecule antagonists of the thyroid receptor (TR) signaling pathway - cell viability counter screen (AID 743064). Note: nearly all actives have a fitted effect of over 50% in size. Note: potency is the fitted concentration of half-maximal effect. As to conditions: GH3.TRE-Luc viability, CellTiter-Fluor, 24 h; series mostly up to 70.3 µM. The procedure, abridged: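 In-well cytotoxicity read by CellTiter-Fluor (30 min, 37 C) following 23.5 h exposure of GH3 cells bearing a TRE-luciferase sensor. Compounds were added alongside 1 nM (final) T3 to drive TR transactivation.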

Sequence of Aromatase (Homo sapiens) (P11511 whole entry, looked up): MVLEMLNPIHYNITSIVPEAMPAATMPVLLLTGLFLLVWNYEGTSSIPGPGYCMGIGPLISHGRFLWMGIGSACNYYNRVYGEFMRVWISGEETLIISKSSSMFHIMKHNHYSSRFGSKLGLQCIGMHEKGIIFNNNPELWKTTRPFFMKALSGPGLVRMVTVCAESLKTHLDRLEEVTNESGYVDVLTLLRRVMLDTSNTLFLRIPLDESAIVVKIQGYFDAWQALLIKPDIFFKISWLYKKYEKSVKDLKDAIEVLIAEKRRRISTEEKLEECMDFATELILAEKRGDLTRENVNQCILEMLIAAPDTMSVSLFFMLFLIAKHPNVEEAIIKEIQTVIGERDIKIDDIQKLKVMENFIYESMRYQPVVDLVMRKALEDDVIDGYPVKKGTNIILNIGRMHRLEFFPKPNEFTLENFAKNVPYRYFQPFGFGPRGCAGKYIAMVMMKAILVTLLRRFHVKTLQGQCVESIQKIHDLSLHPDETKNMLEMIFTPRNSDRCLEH
Sequence of Estrogen receptor (Homo sapiens) (P03372 whole entry, looked up): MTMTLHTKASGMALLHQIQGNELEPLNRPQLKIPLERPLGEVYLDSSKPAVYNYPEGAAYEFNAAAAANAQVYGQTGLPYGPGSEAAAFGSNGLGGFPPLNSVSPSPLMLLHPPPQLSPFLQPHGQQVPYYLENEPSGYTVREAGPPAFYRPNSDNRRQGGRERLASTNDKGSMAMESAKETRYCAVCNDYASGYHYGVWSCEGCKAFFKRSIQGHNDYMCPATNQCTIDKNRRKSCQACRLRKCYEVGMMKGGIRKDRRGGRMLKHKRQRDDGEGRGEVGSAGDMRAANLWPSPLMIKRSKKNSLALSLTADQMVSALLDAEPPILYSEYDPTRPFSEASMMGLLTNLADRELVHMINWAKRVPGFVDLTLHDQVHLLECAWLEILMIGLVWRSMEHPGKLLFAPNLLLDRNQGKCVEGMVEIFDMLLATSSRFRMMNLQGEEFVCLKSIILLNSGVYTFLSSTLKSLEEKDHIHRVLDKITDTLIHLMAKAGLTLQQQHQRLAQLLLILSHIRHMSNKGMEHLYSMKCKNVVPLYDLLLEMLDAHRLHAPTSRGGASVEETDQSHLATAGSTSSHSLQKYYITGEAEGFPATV

Take `BrCCCCBr`: the Potency entry in [1], in [2], in [3], in [4], in test [5] and in test [6] was “inactive” throughout. In addition, the Potency result in test [7], in test [8], in [9], in test [10], in [11] and in test [12] was “inactive” throughout. Further, the Potency result (in test [13]; in test [14]; with Aromatase (Homo sapiens)) was “inactive” in each case.
With `CC1C(=O)C[C@]2(C(C)C)C[C@H]12` (stereo partly drawn), the Potency entry in test [1], in test [2], in test [3], in test [4], in test [5] and in test [6] was “inactive” in each case. Moreover, the Potency result (in test [15]; in [7]; in [8]; in test [14]; in the test with Aromatase (Homo sapiens)) was “inactive” in each case.
Turning to `Clc1cccc2ccccc12`, the Potency entry in [1], in test [2], in [3], in test [4], in test [5] and in test [15] was “inactive” throughout. The Potency entry (in [7]; in test [8]; in test [10]; in test [14]; in the test with Aromatase (Homo sapiens)) was “inactive” throughout.
`CCOC(=O)CBr`: the Potency entry in test [1], in test [2], in test [3], in test [4], in test [5] and in test [7] was “inactive” each time. Also, the Potency result (in [8]; in [10]; in test [14]; in the test with Aromatase (Homo sapiens)) was “inactive” each time.
For `CCOP(=S)(OCC)SCn1nnc2ccccc2c1=O`, the Potency entry in test [1] and in test [8] was “inactive” throughout. In addition, the Potency in test [2] was 7.7 µM (active); in test [3] it was 7.7 µM (active); in [4], 9.69 µM (active); in [5], 24.5 µM (active); in test [6], 61.1 µM (active); in test [7], 61.1 µM (active). For the same compound, the values for the Potency (in [10]; in test [11]; with Aromatase (Homo sapiens)) were 49 µM (active), 19.5 µM [inconclusive] (active) and 34.4 µM (active), respectively.
`COC(=O)C(Cl)C(=O)OC`: the Potency result in [1], in [2], in test [3], in [4], in [5] and in [15] was “inactive” each time. In addition, the Potency result in [7], in [8], in test [9], in test [10], in [11] and in test [12] was “inactive” in each case. Also, the Potency entry (in test [14]; with Aromatase (Homo sapiens)) was “inactive” each time.
As to `O=C(CBr)OCc1ccccc1`, the Potency result in [1], in test [2], in [3], in test [4], in test [5] and in [15] was “inactive” in each case. In addition, the Potency entry (in test [9]; in test [10]; in [13]; in [14]; with Aromatase (Homo sapiens)) was “inactive” in each case.
For the compound `C=CCC1([C@H](C)CCC)C(=O)NC(=O)NC1=O`, the Potency entry in [1], in test [2], in test [3], in test [4], in [5] and in test [15] was “inactive” in each case. The Potency entry in [7], in [8], in [9], in test [10], in test [11] and in [12] was “inactive” throughout. Also, the Potency result (in test [13]; in test [14]; in the test with Aromatase (Homo sapiens)) was “inactive” in each case.
Consider `CCC(C)(NC(=O)c1cc(Cl)c(C)c(Cl)c1)C(=O)CCl` (stereo not drawn), for which the Potency was 43.9 µM (active) in test [1]; 6.9 µM (active) in test [2]; 12.3 µM (active) in test [3]; 9.75 µM (active) in [4]; 24.7 µM (active) in test [5]; 15.4 µM (active) in test [15]. Besides, the Potency in test [7] was 8.69 µM (active); in [9] it was 62 µM [inconclusive] (active); in the test with Aromatase (Homo sapiens), 61.5 µM (active). For the same compound, the Potency entry in test [14] was “inactive”.
For `Clc1ccc(C2(Cn3cncn3)CC(Br)CO2)c(Cl)c1` (stereo not drawn), the Potency result in test [1], in test [15], in test [8], in [10], in test [11] and in [14] was “inactive” throughout. Further, the Potency in test [2] is 8.58 µM (active); in [3] it was 8.58 µM (active); in [4], 12.1 µM (active); with Aromatase (Homo sapiens), 17.1 µM (active).
